The target of experiment [1] is Peroxisome proliferator-activated receptor gamma (Homo sapiens) (UniProt P37231). Description: NVS_NR_hPPARg: NovaScreen (NVS) Nuclear Receptor Binding Assay for human Peroxisome Proliferator-activated Receptor gamma (PPARg) (AID 2283370). In outline: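 Fluorescence polarization readout of ligand binding to extracted human PPARg, measured at 2 h. Duplicate single-point screen at 25 uM, then concentration-series retesting; activity defined as signal loss versus DMSO.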

Experiment [2] deals with Glucocorticoid receptor (Homo sapiens) (UniProt P04150). Nature of the experiment: NVS_NR_hGR: NovaScreen (NVS) Nuclear Receptor Binding Assay for human Glucocorticoid Receptor (GR) (AID 2283363).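 For AC50: activity is loss of specific radioligand binding signal relative to DMSO.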 In outline: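 Cell-free radioligand displacement assay on extracted human GR, read 16 h after dosing by filter-based scintillation counting. Screened in duplicate at 25 uM, then concentration series for actives; loss of signal versus DMSO baseline.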

Experiment [3] has as its target human Adenosine Transporter (Adot), SLC29A1 (gene 2030) (UniProt Q99808). Description: NVS_TR_hAdoT: NovaScreen (NVS) Transporter Assay for human Adenosine Transporter (Adot) (AID 2283368). In a few lines: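 U937-derived membranes, cell-free radioligand binding, filter scintillation 1 h after dosing. 25 uM duplicate screen; hits (e.g. 30% inhibition) run in concentration-response up to 50 uM; loss of signal versus DMSO.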

In experiment [4] the test system is guinea pig Dopamine Transporter (DAT), gene 100714898. Nature of the experiment: NVS_TR_gDAT: NovaScreen (NVS) Transporter Assay for guinea pig Dopamine Transporter (DAT) (AID 2283369).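 Note: active compounds lower bound radioligand signal relative to DMSO.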 In a few lines: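 Radioligand displacement on membranes from guinea pig striatum, 2 h exposure, bound label counted by filtration and scintillation. Tested at 25 uM in duplicate, then actives in concentration series to 50 uM; DMSO as negative control.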

Experiment [5] concerns the target human Dopamine Transporter (DAT), SLC6A3 (gene 6531) (UniProt Q01959). Nature of the experiment: NVS_TR_hDAT: NovaScreen (NVS) Transporter Assay for human Dopamine Transporter (DAT) (AID 2283374).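 Note: activity means loss of bound radioligand signal relative to DMSO.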 In outline: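 Cell-free radioligand displacement binding at human DAT, 1 h after dosing, with filtration and scintillation counting. Primary screen in duplicate at 25 uM, actives then in concentration series. Loss of bound signal versus DMSO scored.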

In experiment [6] the target is human Serotonin Transporter (SERT), SLC6A4 (gene 6532) (UniProt P31645). Nature of the experiment: NVS_TR_hSERT: NovaScreen (NVS) Transporter Assay for human Serotonin Transporter (SERT) (AID 2283372). In a few lines:
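Radioligand binding to native SERT in human platelet membranes, read by filter-based scintillation counting 1 h after dosing. Primary screen in duplicate at 25 uM; actives followed up in concentration series; loss of signal versus DMSO baseline.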

The test system of experiment [7] is rat Norepinephrine Transporter (NET), gene 83511. Description: NVS_TR_rNET: NovaScreen (NVS) Transporter Assay for rat Norepinephrine Transporter (NET) (AID 2283373). In a few lines:
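Rat forebrain membranes; radioligand binding measured by filter-based scintillation counting 1 hour after dosing. Loss of specific binding versus DMSO baseline scored; primary screen in duplicate at 25 uM, actives followed up in concentration series.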

The target of experiment [8] is Nuclear receptor subfamily 1 group I member 2 (Homo sapiens) (UniProt O75469). Nature of the experiment: NVS_NR_hPXR: NovaScreen (NVS) Nuclear Receptor Binding Assay for human Pregnane X Receptor (PXR) (AID 2283365).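 Note: a drop in FRET signal versus DMSO baseline means the compound binds.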 In a few lines:
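Human PXR binding measured by TR-FRET in a cell-free format, 2 h exposure. Single-concentration duplicates at 25 uM preceded concentration-response retests of actives; endpoint fitted positively relative to DMSO, loss of signal indicating binding.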

The target in experiment [9] is rat Androgen Receptor (AR), Ar (gene 24208) (UniProt P15207). Description: NVS_NR_rAR: NovaScreen (NVS) Nuclear Receptor Binding Assay for rat Androgen Receptor (AR) (AID 2283366). In outline: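 Cell-free radioligand binding on extracts of prostate from testosterone-pretreated rats, read by filter-based scintillation counting 18 h after dosing. Loss of bound signal fitted positively versus DMSO; primary screen in duplicate at 25 uM, actives followed up in concentration series.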

In PubChem BioAssay (EPA / NIEHS) one finds outcome and AC50 data, which are given here for 15 compounds.

Inconclusive results are not listed. Calls of active or inactive are those of the source. Rule for the calls: active = hit-call score of the fitted dose curve at least 0.9, where 1 is the maximum; inconclusive = response in the unintended direction; inactive = score below 0.9.

Sequence of human Serotonin Transporter (SERT), SLC6A4 (gene 6532) (P31645 whole entry, looked up): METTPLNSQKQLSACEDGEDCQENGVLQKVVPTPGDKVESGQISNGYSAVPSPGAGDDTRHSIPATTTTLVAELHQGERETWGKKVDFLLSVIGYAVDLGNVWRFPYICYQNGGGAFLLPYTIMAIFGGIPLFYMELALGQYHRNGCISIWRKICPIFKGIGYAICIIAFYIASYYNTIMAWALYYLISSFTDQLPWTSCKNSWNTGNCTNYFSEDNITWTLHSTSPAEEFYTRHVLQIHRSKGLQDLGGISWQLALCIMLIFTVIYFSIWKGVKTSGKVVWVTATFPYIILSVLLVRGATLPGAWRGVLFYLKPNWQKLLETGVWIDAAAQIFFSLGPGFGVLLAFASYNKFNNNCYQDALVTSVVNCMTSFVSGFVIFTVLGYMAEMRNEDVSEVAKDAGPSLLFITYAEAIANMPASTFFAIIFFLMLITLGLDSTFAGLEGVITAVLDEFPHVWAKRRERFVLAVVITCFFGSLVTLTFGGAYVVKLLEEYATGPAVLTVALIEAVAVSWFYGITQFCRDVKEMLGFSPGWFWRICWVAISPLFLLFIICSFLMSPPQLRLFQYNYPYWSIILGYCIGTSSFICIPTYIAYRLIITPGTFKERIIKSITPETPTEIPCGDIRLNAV
Sequence of human Dopamine Transporter (DAT), SLC6A3 (gene 6531) (Q01959 whole entry, looked up): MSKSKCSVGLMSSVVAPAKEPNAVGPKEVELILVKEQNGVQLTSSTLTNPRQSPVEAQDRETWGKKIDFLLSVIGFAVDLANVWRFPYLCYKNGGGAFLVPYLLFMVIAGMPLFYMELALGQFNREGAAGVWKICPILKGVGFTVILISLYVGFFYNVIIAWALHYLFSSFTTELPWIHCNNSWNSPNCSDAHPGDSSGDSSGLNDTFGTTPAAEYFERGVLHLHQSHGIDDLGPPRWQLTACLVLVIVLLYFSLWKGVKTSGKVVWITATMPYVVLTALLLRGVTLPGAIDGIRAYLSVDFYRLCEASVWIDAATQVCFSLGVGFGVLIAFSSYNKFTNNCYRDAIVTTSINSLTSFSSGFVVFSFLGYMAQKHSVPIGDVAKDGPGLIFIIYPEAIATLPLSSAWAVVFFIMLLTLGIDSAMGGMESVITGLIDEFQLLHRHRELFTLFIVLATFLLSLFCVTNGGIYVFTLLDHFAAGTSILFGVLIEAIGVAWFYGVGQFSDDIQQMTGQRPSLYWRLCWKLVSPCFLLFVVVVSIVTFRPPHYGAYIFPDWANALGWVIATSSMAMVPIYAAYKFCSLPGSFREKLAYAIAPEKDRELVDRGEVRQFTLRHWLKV
Sequence of Peroxisome proliferator-activated receptor gamma (Homo sapiens) (P37231 whole entry, looked up): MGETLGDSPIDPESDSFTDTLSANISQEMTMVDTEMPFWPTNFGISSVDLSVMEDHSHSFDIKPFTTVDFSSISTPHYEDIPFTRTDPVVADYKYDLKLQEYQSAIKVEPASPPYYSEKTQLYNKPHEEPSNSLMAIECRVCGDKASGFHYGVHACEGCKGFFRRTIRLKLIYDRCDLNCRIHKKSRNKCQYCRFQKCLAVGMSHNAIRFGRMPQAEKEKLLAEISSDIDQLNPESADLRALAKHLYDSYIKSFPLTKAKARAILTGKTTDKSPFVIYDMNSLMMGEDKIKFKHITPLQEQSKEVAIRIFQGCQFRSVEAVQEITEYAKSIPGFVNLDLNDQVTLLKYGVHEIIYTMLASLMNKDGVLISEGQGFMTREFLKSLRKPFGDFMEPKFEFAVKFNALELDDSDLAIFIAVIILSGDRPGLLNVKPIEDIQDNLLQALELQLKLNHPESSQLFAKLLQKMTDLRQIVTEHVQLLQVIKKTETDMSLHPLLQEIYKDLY
Sequence of Glucocorticoid receptor (Homo sapiens) (P04150 whole entry, looked up): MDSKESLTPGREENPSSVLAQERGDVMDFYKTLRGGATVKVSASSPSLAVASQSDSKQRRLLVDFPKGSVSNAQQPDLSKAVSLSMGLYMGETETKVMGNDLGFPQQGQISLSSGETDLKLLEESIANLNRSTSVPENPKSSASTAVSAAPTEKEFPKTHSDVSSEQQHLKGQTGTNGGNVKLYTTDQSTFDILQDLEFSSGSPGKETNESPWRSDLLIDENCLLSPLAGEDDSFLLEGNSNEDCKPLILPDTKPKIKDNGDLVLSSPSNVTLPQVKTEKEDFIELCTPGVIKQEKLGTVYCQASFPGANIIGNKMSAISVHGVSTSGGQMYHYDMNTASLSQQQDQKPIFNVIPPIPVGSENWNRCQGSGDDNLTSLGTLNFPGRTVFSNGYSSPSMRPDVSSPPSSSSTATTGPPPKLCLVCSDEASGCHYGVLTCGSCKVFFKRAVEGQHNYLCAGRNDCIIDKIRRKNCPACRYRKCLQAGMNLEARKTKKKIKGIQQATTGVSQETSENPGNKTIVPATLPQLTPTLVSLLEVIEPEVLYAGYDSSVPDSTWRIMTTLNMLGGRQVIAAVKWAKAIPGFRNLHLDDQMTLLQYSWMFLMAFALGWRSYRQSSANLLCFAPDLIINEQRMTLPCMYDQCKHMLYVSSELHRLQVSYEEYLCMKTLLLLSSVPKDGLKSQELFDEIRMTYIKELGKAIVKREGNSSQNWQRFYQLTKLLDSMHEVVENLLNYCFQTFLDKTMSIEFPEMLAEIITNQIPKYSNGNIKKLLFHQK
Sequence of human Adenosine Transporter (Adot), SLC29A1 (gene 2030) (Q99808 whole entry, looked up): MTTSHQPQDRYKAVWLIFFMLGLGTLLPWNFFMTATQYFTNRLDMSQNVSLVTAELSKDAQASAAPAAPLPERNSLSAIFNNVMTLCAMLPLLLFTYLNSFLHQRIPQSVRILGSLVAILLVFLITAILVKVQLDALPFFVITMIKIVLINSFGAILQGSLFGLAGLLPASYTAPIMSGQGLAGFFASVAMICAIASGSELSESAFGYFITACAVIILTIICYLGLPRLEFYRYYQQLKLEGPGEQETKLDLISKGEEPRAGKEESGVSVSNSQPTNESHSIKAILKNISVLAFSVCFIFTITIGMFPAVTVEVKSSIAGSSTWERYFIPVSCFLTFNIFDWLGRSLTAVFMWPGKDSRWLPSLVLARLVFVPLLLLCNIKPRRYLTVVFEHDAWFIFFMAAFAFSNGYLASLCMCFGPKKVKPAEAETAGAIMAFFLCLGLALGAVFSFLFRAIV
Sequence of Nuclear receptor subfamily 1 group I member 2 (Homo sapiens) (O75469 whole entry, looked up): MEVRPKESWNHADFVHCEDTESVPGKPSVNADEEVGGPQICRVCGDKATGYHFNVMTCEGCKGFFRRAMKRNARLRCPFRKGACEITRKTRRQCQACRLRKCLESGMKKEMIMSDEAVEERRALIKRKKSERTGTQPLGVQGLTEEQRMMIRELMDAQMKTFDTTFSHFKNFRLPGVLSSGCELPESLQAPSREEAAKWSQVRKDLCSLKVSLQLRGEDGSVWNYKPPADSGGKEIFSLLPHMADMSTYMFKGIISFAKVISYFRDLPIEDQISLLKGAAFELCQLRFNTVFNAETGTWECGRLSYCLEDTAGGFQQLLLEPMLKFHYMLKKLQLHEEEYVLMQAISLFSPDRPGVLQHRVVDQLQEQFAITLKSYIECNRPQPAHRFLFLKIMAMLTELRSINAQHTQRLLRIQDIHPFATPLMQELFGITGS
Sequence of rat Androgen Receptor (AR), Ar (gene 24208) (P15207 whole entry, looked up): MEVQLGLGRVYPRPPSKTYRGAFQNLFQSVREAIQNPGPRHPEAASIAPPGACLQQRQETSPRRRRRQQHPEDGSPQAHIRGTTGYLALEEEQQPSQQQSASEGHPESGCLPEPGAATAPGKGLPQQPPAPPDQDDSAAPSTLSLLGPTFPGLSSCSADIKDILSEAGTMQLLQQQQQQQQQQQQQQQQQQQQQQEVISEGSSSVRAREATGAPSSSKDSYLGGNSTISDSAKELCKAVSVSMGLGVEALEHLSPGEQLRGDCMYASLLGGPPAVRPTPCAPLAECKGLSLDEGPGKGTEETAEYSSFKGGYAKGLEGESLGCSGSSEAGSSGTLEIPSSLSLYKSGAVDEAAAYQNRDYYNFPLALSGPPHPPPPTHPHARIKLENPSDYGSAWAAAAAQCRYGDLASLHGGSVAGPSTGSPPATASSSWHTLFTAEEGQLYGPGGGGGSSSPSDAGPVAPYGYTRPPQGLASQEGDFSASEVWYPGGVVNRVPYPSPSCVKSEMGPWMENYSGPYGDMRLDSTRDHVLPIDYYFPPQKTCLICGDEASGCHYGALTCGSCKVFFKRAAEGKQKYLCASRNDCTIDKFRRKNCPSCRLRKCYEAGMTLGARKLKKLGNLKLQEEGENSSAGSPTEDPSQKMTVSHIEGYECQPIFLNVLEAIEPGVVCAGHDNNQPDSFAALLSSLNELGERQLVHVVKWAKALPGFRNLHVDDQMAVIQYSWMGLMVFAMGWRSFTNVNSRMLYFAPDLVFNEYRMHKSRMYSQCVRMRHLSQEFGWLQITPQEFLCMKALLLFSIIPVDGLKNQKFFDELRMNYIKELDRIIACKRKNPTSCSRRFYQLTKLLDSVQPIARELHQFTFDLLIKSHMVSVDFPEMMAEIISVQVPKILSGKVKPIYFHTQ

As to `CC(C)(O)c1cnn2c(-c3ccc(F)c(-c4c(F)cccc4C#N)c3)cnc2n1`, in [1], the result was inactive.
The AC50 is the concentration giving half of the maximal activity seen. With `[Cl-].[Cl-].[Hg+2]`, the AC50 in [2] is 8.46 µM (active); in experiment [3] it was 5.1 µM (active); in [4] it was 44.2 µM (active); in [5] it was 25 µM (active).
`CCC[CH2][Sn]([Cl])([CH2]CCC)[CH2]CCC`: the AC50 was 0.726 µM (active) in [2]; 34.6 µM (active) in [3]; 11.1 µM (active) in [4]; 11.2 µM (active) in experiment [6]; 14.4 µM (active) in [7]; 3.59 µM (active) in experiment [5].
As for `Cn1cc(-c2ccccc2)c(=O)c(-c2cccc(C(F)(F)F)c2)c1`, the call in experiment [2], in [1] and in experiment [6] was inactive. Moreover, the AC50 in experiment [5] was 16.5 µM (active).
For the compound `CCNS(=O)(=O)C(F)(F)C(F)(F)C(F)(F)C(F)(F)C(F)(F)C(F)(F)C(F)(F)C(F)(F)F`, the compound was called inactive in [8], in experiment [3] and in experiment [1].
Turning to `CC(C)COC(=O)c1ccccc1C(=O)OCC(C)C`, the compound was called inactive in experiment [1].
Take `Oc1ccc2ccc3cccc4ccc1c2c34`: the half-maximal activity concentration (AC50) in [2] is 4.96 µM (active).
Turning to `O=C(Nc1ccccc1)c1ccccc1I`, the AC50 in [4] is 12.8 µM (active). Also, the result in experiment [1] was inactive.
Turning to `CCCCCOC(=O)c1ccccc1C(=O)OCCCCC`, the compound was called inactive in [2] and in [4].
In the case of `CC(C)N(Cc1ccccc1)C(=O)C(C)(C)C`, the half-maximal activity concentration (AC50) in experiment [4] was 13.7 µM (active); in experiment [5] it was 6.52 µM (active).
Regarding `Cc1cc(N=Nc2ccccc2C)ccc1N`, the result in experiment [9] and in experiment [1] was inactive. The concentration at half-maximal activity (AC50) in experiment [5] is 17.4 µM (active).
For `OCCOCCO`, the compound was classed as inactive in [8].
Turning to `CCC(C)c1ccc(O)cc1` (centres undefined), the AC50 in experiment [4] and in [5] was 4.96 µM (active) throughout. Also, the outcome in experiment [7] was inactive.
As for `O=[N+]([O-])c1ccc(Oc2ccc(Cl)cc2Cl)cc1`, the result in [2], in experiment [4] and in experiment [6] was inactive.
Turning to `Nc1ccc(Cc2ccc(N)cc2)cc1`, the compound was called inactive in experiment [4] and in experiment [7]. Also, the AC50 in experiment [5] is 9.3 µM (active).
